This excerpt belongs to a sample that is enriched for hits.
ST2 inh: blocks human ST2 binding to IL-33; Q01638; AlphaLISA ST2-Fc/biotin-IL-33 interaction, 1 h; inhibition, % for hits at 17 µM; 78,000 compounds, 2.3% hits; in the data active = inhibition above about 30%
Target sequence (Q01638 whole entry, looked up): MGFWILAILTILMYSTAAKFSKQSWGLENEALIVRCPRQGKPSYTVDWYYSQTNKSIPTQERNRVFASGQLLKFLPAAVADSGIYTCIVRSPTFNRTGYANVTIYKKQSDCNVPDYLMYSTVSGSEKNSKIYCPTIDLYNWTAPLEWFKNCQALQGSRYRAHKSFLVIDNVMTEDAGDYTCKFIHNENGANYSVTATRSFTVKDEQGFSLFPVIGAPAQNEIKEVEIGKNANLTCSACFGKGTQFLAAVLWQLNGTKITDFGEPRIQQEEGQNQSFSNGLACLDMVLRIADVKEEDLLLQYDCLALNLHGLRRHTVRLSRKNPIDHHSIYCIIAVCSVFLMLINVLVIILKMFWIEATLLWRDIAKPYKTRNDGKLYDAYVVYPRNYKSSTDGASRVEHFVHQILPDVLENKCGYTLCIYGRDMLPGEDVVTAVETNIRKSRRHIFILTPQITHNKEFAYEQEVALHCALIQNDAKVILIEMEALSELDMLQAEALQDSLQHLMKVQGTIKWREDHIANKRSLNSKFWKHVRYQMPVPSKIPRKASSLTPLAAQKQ
Active calls of the source: *; i = inactive; ! = not active in a repeat.

SMILES	ST2 inh
CC(=O)N1N=C(c2ccc([N+](=O)[O-])cc2)OC12CCCC2	i
CNC(=O)c1ccc(/C=C2\Sc3ccccc3N(Cc3ccc(F)cc3)C2=O)cc1	i
O=C(CCC1CCN(C(=O)C2=CCCCC2)CC1)Nc1ccccc1	i
N#C/C(=C\c1ccccc1[N+](=O)[O-])c1nc(-c2ccccc2)cs1	50.0%*
CC(O)=Cc1nc2ccccc2nc1C=C(C)O	38.0%*
COc1ccc(-c2cc(C[C@H]3CNCC[C@H]3CC(=O)N3CCN(c4ccccc4)CC3)no2)cc1	i
O=C1Nc2ccc(-c3ccccc3)cc2C(=O)N2CCN(C(=O)c3cccc(F)c3)C[C@H]12	i
COc1cccc(C2CCN2C(=O)Nc2n[nH]c(CCc3ccccc3)n2)c1 (centres undefined)	i
CC(C)C1CN(CC(=O)Nc2cnn(C)c2)CCCN1Cc1ccc(F)cc1 (centres undefined)	i
Cc1ccc(/C=C(\C#N)c2nc(-c3ccc(C)cc3)cs2)cc1	54.0%*
CCN(CC)Cc1c(O)ccc2c(=O)c(Oc3cc(C)cc(C)c3)coc12	i
O=C1NC(=Nc2cccc(Br)c2)SC1(CO)CO	i
CN(Cc1ccccc1)C1CCCN(C(=O)CCCc2ccccc2)C1 (centres undefined)	i
CC(C)c1cc(C(=O)NC2CCCC2)no1	i
COc1ccc(Nc2cc(C)nc(Nc3ccc(NC(=O)CCC4CCCC4)cc3)n2)cc1	30.0%*
Cc1ccc(S(=O)(=O)N2CCN(c3nc(C)cc(N4CCCC4)n3)CC2)c(C)c1	i
CC(C)c1ccc(CN2CCCC3(CCN(C(=O)c4cc(=O)n(C)c(=O)n4C)C3)C2)cc1 (centres undefined)	i
O=C(NC1CCCCCC1)c1cc2cc3ccc(Cl)cc3nc2o1	36.0%*!
CCN(CC)c1ccc(C=Nc2ccc(OC)cc2OC)c(O)c1	35.0%*
Cc1cc(N(C)C)nc(Nc2ccc(NC(=O)c3ccccc3C)cc2)n1	31.0%*
Cc1cc(C)n(C(C)C(=O)NCC(=O)Nc2ccc(F)c(F)c2F)n1 (centres undefined)	i
CS(=O)(=O)c1ccc2nc(NC(=O)/C=C/c3ccc(Cl)cc3)sc2c1	i
COc1cc(C2C3=C(CC(C)(C)CC3=O)Nc3ncnn32)cc(OC)c1OC (centres undefined)	i
Cc1csc2ncc(C(=O)Nc3ccc(F)cc3F)c(=O)n12	i
Cc1ccc2oc(C(=O)NCC3COc4ccccc4O3)c(C)c2c1 (centres undefined)	i
SMILES	ST2 inh
CCC(Sc1nc2c(cc1C#N)CCCCC2)C(=O)Nc1cc(C)on1 (centres undefined)	30.0%*
CC(=O)N1N=C(c2ccccc2)CC1c1ccc(Br)cc1 (centres undefined)	i
CCC(=O)N1c2ccccc2-c2nnc(SC)nc2OC1c1cc(OC)c(OC)cc1OC (centres undefined)	i
CC1=C(C(=O)Nc2cc(C)ccn2)C(c2ccc(F)cc2)C2=C(CCCC2=O)N1 (centres undefined)	i
CCOc1ccc2nc(NC(=O)C3CCCCC3)sc2c1	i
CN(C)c1ccc(CN2C[C@H](O)C[C@H]2c2nc(-c3ccccn3)no2)cc1	i
CCOc1cccc(/C=C/c2ccc3cccc(O)c3n2)c1OC	54.0%*
O=C1CCCN1C1CCN(S(=O)(=O)CCOc2ccc(F)cc2)CC1	i
CCCCOc1ccc(C(=O)Nc2c3c(nn2-c2ccc(F)cc2)CS(=O)C3)cc1 (centres undefined)	i
O=C(Nc1ccc(I)cc1Cl)c1ccc(-c2ccccc2[N+](=O)[O-])o1	i
Cc1cc(CN2CCC(n3cc(Cc4ccccc4)nn3)CC2)n(C)n1	i
COc1ccc(/C=C(\C#N)c2nc3ccc(C)cc3[nH]2)cc1O	46.0%*
N#C/C(=C\c1ccccc1[N+](=O)[O-])c1nc(-c2ccc(Cl)c(Cl)c2)cs1	i
CCS(=O)(=O)N1CCN(c2ccc([N+](=O)[O-])c(NCc3cccnc3)c2)CC1	i
CCCc1nc(C)cc(-c2cc(N)nc3[nH]ccc23)n1	i
O=S(=O)(c1ccccc1)c1nc(-c2ccc(F)cc2)oc1NCc1ccccc1	i
COc1ccc2c(-c3c(-c4ccccc4)ncn3Cc3ncn[nH]3)cn(C)c2c1	i
CC(Oc1ccccc1)C(=O)Nc1cccc(Cl)c1 (centres undefined)	i
C=CCn1c(SCC(=O)Nc2ccccc2[N+](=O)[O-])nc2sc(CC)cc2c1=O	30.0%*
CCOc1ccc(N2C(=O)/C(=C\c3ccccc3OC)N=C2c2ccc(OC)c(OC)c2)cc1	39.0%*
COc1ccc(S(=O)(=O)N2CCC(N3CCCC3=O)CC2)c(OC)c1	i
O=C(CSc1nc(O)c(Cc2ccccc2)c(=O)[nH]1)Nc1nccs1	i
CC(C)Cn1cc(C(=O)NCc2ccc3c(c2)OCO3)c2c3ccccc3n(C)c2c1=O	i
COc1ccc(/C=C2\SC(c3ccc(C)cc3)=NC2=O)cc1OC	30.0%*
Cn1c(=O)[nH]c(=O)c2c1nc(CN1CCOCC1)n2Cc1c(F)cccc1Cl	i
SMILES	ST2 inh
CCOc1ccc(C(=O)Oc2cccc3cccnc23)cc1	i
O=C1C(Nc2cccc(C(F)(F)F)c2)=C(N2CCOCC2)C(=O)c2ccccc21	67.0%*
CNS(=O)(=O)c1ccc(OC)c(OC)c1	i
CC(C)CNC(=O)CCC1CCCCC1	i
O=C(NCCC1COc2ccccc2O1)c1cn(Cc2c(F)cccc2F)nn1 (centres undefined)	i
CC1(C)C[C@H]2C[C@@](C)(CN2S(=O)(=O)c2cccc([N+](=O)[O-])c2)C1	i
COc1ccc2nc(NC(=O)c3ccc(Cl)s3)sc2c1	i
CCC(Nc1cccc(OC)c1)C(=O)NCc1cnc(C)cn1 (centres undefined)	i
O=C(O)CNc1cc(-c2ccccc2C(F)(F)F)c2cc[nH]c2n1	i
COc1cc(/C=C2\SC(c3ccc(C)cc3)=NC2=O)ccc1O	62.0%*
NCCCNc1ccc(Cl)cc1[N+](=O)[O-]	i
C=CCN(Cc1ccc(C)s1)C(=O)C(C)OC(C)C (centres undefined)	i
Cc1ccc(-c2nnc([C@H]3CCN(Cc4ccc(C)o4)C3)o2)cc1	i
CCc1ccc(S(=O)(=O)N=C2C=C(Nc3cccc(C(=O)O)c3)C(=O)c3ccccc32)cc1	52.0%*
O=C(NCc1ccccc1)c1ccc2c(c1)N(Cc1ccccc1Cl)C(=O)CS2	i
O=C(c1ccc(Cl)cc1)N1CCC(C(=O)N2CCC(Cc3ccccc3)CC2)CC1	i
Cc1ccc(C)c(S(=O)(=O)N=C2C=C(Br)C(=O)c3ccccc32)c1	34.0%*
Cc1cc(C)c(S(N)(=O)=O)c(C)c1	i
Cc1ccc2nc(CN(C)C(=O)c3cc(CC(C)C)on3)[nH]c2c1	i
CCCC(=O)Nc1ccc(Nc2nc(C)cc(N(C)C)n2)cc1	i
CN(C)/C=C1/C(=O)N(c2nc3ccccc3s2)N=C1C(F)(F)F	i
CN1C[C@@H](NC(=O)c2ccccn2)C[C@H]1c1nc(-c2ccncc2)no1	i
CCOC(=O)CSc1nc2c(c(=O)n1-c1ccc(C)cc1)SCC2	i
NC(CO)C(O)c1ccc([N+](=O)[O-])cc1 (centres undefined)	i
Cc1ccccc1NC(=O)N1CCC(n2cc(Cc3ccccc3)nn2)CC1	i
COc1ccc(OC)c(N=Cc2c(O)c(OC)cc(Br)c2Br)c1	i
Cc1cc(C)c(NC(=O)CSc2nnnn2-c2c(C)cc(C)cc2C)c(C)c1	i

Screens (PubChem BioAssay)
